# Reference: PubChem BioAssay (NCI)
# About 79,000 compounds went through this panel and 15% of them were active in at least one assay; those are over-represented in the sample as a whole. Values without a mark were called inactive. Active and inactive are the calls of the source. Rule as the data show it: active = growth inhibition above about 70%; inactive = the rest.
# Legend:
# [1] = NCI Yeast Anticancer Drug Screen. Data for the rad52 strain (AID 147);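 also: 0% = growth of vehicle-treated control cultures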; settings: S. cerevisiae rad52 mutant growth inhibition, hits give high values
# Summary of the method: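 The repair-mutant yeast strain was incubated with compounds, then growth was read and inhibition derived relative to vehicle.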
# [2] = NCI Yeast Anticancer Drug Screen. Data for the wt1 strain (AID 149);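 also: 0% = growth of vehicle-treated wt1 cultures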; settings: S. cerevisiae wt1 strain (SPY 50644) growth inhibition, hits give high values
# Summary of the method: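 wt1 yeast, compound-treated; % growth inhibition vs vehicle control.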
# [3] = NCI Yeast Anticancer Drug Screen. Data for the mgt1 strain (AID 153); settings: S. cerevisiae mgt1 mutant growth inhibition, hits give high values
# Summary of the method: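 Vehicle-normalized growth inhibition is determined in mgt1 yeast, a strain selected for a defined alteration in DNA repair or cell cycle control.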
# [4] = NCI Yeast Anticancer Drug Screen. Data for the rad50 strain (AID 155);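 also: 0% = growth of vehicle-only cultures of the same strain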; settings: S. cerevisiae rad50 strain growth inhibition, hits give high values
# Summary of the method: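 Genetically altered yeast (DNA repair pathway); compound treatment; growth inhibition vs vehicle ctrl.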
# [5] = NCI Yeast Anticancer Drug Screen. Data for the mec2-1 strain (AID 157); settings: S. cerevisiae mec2-1 strain, hits give high values
# Summary of the method: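 Mutant yeast (mec2-1) grown with compound; growth inhibition relative to vehicle control reported.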
# [6] = NCI Yeast Anticancer Drug Screen. Data for the rad14 strain (AID 159);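 also: 0% = growth of vehicle-treated control cultures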; settings: S. cerevisiae rad14 strain growth inhibition, hits give high values
# Summary of the method: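 Test compounds were applied to a repair-deficient yeast strain. Its growth was then compared with that of cultures given vehicle alone, and inhibition was expressed relative to those controls.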
# [7] = NCI Yeast Anticancer Drug Screen. Data for the sgs1 mgt1 strain (AID 161);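 also: 0% = growth of cultures given vehicle only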; settings: S. cerevisiae sgs1 mgt1 strain, hits give high values
# Summary of the method: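 Compounds are added to genetically altered yeast, and growth is compared with cultures given vehicle alone to give percent inhibition.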
# [8] = NCI Yeast Anticancer Drug Screen. Data for the CLN2oe strain (AID 163);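 also: 0% = growth of vehicle-only control cultures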; settings: S. cerevisiae CLN2oe strain, hits give high values
# Summary of the method: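 Compounds are applied to yeast harbouring a defined cell-cycle control change; reduced growth compared with vehicle-treated controls gives the value.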
# [9] = NCI Yeast Anticancer Drug Screen. Data for the cln2 rad14 strain (AID 165);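 also: 0% = growth equal to vehicle treated cultures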; settings: S. cerevisiae cln2 rad14 strain, hits give high values
# Summary of the method: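 Readout is yeast growth inhibition versus vehicle-treated controls, using a strain with cln2 and rad14 alterations exposed to compound.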
# [10] = NCI Yeast Anticancer Drug Screen. Data for the bub3 strain (AID 167); settings: S. cerevisiae bub3 mutant strain, hits give high values
# Summary of the method: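 Yeast carrying a defined mutation is treated with each compound, and growth is compared with that of vehicle-exposed cells to give inhibition.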
# [11] = NCI Yeast Anticancer Drug Screen. Data for the wt2 strain (AID 169);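 also: 0% = growth of vehicle-treated yeast cultures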; settings: S. cerevisiae wt2 strain growth inhibition, hits give high values
# Summary of the method: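 Against vehicle-treated controls, the growth of yeast exposed to each compound was compared, and the inhibition was recorded.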
# [12] = NCI Yeast Anticancer Drug Screen. Data for the mlh1 strain (AID 171);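 also: 0% = growth of vehicle-treated control cultures of the same strain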; settings: S. cerevisiae mlh1 strain growth inhibition, hits give high values
# Summary of the method: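 Measured: yeast growth. Reference: vehicle-treated controls. Organism: strain with a defined alteration affecting DNA damage repair or cell cycle control, treated with compound.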
# [13] = NCI Yeast Anticancer Drug Screen. Data for the sgs1 strain (AID 173);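 also: 0% = growth of vehicle-only control cultures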; settings: S. cerevisiae sgs1 mutant, hits give high values
# Summary of the method: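 Each compound was added to cultures of the altered yeast strain. Growth was recorded, and inhibition was derived by comparison with vehicle controls.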
# [14] = NCI Yeast Anticancer Drug Screen. Data for the mlh1 rad18 strain (AID 175); settings: S. cerevisiae mlh1 rad18 strain growth inhibition, hits give high values
# Summary of the method: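 Genetically defined yeast (DNA repair-deficient) exposed to compounds; growth inhibition determined relative to vehicle.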
# [15] = NCI Yeast Anticancer Drug Screen. Data for the rad18 strain (AID 177); settings: S. cerevisiae rad18 mutant growth inhibition, hits give high values
# Summary of the method: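 Vehicle-treated cultures served as the baseline for scoring compound-induced growth inhibition in DNA-repair-mutant yeast.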
# [16] = at 5.0 µM (retest, dose inferred, filed as 0.5)
# [17] = at 50.0 µM (retest, dose inferred, filed as 5.0)
smiles,measurement,setting,value
COc1cc(NCc2ccc3nc(N)nc(N)c3c2C)cc(OC)c1OC,growth inhibition,[1]; at 1.2 µM,1%
same,growth inhibition,[1]; at 3.7 µM,5%
same,growth inhibition,[1]; at 11.0 µM,17%
same,growth inhibition,[1]; at 33.0 µM,37%
same,growth inhibition,[1]; at 100.0 µM,68%
same,growth inhibition,[2]; at 1.2 µM,-1%
same,growth inhibition,[2]; at 3.7 µM,-4%
same,growth inhibition,[2]; at 11.0 µM,-6%
same,growth inhibition,[2]; at 33.0 µM,-7%
same,growth inhibition,[2]; at 100.0 µM,1%
same,growth inhibition,[3]; at 1.2 µM,-3%
same,growth inhibition,[3]; at 3.7 µM,-6%
same,growth inhibition,[3]; at 11.0 µM,-7%
same,growth inhibition,[3]; at 33.0 µM,-7%
same,growth inhibition,[3]; at 100.0 µM,37%
same,growth inhibition,[4]; at 1.2 µM,-3%
same,growth inhibition,[4]; at 3.7 µM,-3%
same,growth inhibition,[4]; at 11.0 µM,7%
same,growth inhibition,[4]; at 33.0 µM,28%
same,growth inhibition,[4]; at 50.0 µM,-7.65%
same,growth inhibition,[4]; at 100.0 µM,78% (active)
same,growth inhibition,[5]; at 1.2 µM,-4%
same,growth inhibition,[5]; at 3.7 µM,8%
same,growth inhibition,[5]; at 11.0 µM,39%
same,growth inhibition,[5]; at 33.0 µM,82% (active)
same,growth inhibition,[5]; at 50.0 µM,54.6%
same,growth inhibition,[5]; at 100.0 µM,95% (active)
same,growth inhibition,[6]; at 1.2 µM,-2%
same,growth inhibition,[6]; at 3.7 µM,-6%
same,growth inhibition,[6]; at 11.0 µM,-8%
same,growth inhibition,[6]; at 33.0 µM,-5%
same,growth inhibition,[6]; at 100.0 µM,43%
same,growth inhibition,[7]; at 50.0 µM,0.6%
same,growth inhibition,[8]; at 1.2 µM,-8%
same,growth inhibition,[8]; at 3.7 µM,-18%
same,growth inhibition,[8]; at 11.0 µM,-17%
same,growth inhibition,[8]; at 33.0 µM,-16%
same,growth inhibition,[8]; at 100.0 µM,30%
same,growth inhibition,[9]; at 50.0 µM,-1.2%
same,growth inhibition,[10]; at 1.2 µM,-13%
same,growth inhibition,[10]; at 3.7 µM,-15%
same,growth inhibition,[10]; at 11.0 µM,-15%
same,growth inhibition,[10]; at 33.0 µM,-24%
same,growth inhibition,[10]; at 50.0 µM,-46.8%
same,growth inhibition,[10]; at 100.0 µM,43%
same,growth inhibition,[11]; at 1.2 µM,-4%
same,growth inhibition,[11]; at 3.7 µM,-5%
same,growth inhibition,[11]; at 11.0 µM,-7%
same,growth inhibition,[11]; at 33.0 µM,-2%
same,growth inhibition,[11]; at 100.0 µM,46%
same,growth inhibition,[12]; at 1.2 µM,-4%
same,growth inhibition,[12]; at 3.7 µM,-6%
same,growth inhibition,[12]; at 11.0 µM,-5%
same,growth inhibition,[12]; at 33.0 µM,5%
same,growth inhibition,[12]; at 100.0 µM,56%
same,growth inhibition,[13]; at 1.2 µM,-2%
same,growth inhibition,[13]; at 3.7 µM,-2%
same,growth inhibition,[13]; at 11.0 µM,5%
same,growth inhibition,[13]; at 33.0 µM,22%
same,growth inhibition,[13]; at 100.0 µM,75% (active)
same,growth inhibition,[14]; at 50.0 µM,-74.6%
COc1cc(N(C)C)ccc1/C=C\c1ccnc2ccccc12,growth inhibition,[1]; at 1.2 µM,-5%
same,growth inhibition,[1]; at 3.7 µM,-7%
same,growth inhibition,[1]; at 11.0 µM,-6%
same,growth inhibition,[1]; at 33.0 µM,-5%
same,growth inhibition,[1]; at 100.0 µM,-10%
same,growth inhibition,[2]; at 1.2 µM,-5%
same,growth inhibition,[2]; at 3.7 µM,-7%
same,growth inhibition,[2]; at 11.0 µM,-7%
same,growth inhibition,[2]; at 33.0 µM,-9%
same,growth inhibition,[2]; at 100.0 µM,-7%
same,growth inhibition,[4]; at 1.2 µM,-5%
same,growth inhibition,[4]; at 3.7 µM,-7%
same,growth inhibition,[4]; [16],-10%
same,growth inhibition,[4]; at 11.0 µM,-3%
same,growth inhibition,[4]; at 33.0 µM,-1%
same,growth inhibition,[4]; [17],-10%
same,growth inhibition,[4]; at 50.0 µM,2.3%
same,growth inhibition,[4]; at 100.0 µM,1%
same,growth inhibition,[5]; at 1.2 µM,-4%
same,growth inhibition,[5]; at 3.7 µM,-7%
same,growth inhibition,[5]; [16],-11%
same,growth inhibition,[5]; at 11.0 µM,-8%
same,growth inhibition,[5]; at 33.0 µM,-4%
same,growth inhibition,[5]; [17],-19%
same,growth inhibition,[5]; at 50.0 µM,-8.75%
same,growth inhibition,[5]; at 100.0 µM,0%
same,growth inhibition,[6]; at 1.2 µM,-5%
same,growth inhibition,[6]; at 3.7 µM,-4%
same,growth inhibition,[6]; at 11.0 µM,0%
same,growth inhibition,[6]; at 33.0 µM,6%
same,growth inhibition,[6]; at 100.0 µM,37%
same,growth inhibition,[7]; [16],0%
same,growth inhibition,[7]; [17],64%
same,growth inhibition,[7]; at 50.0 µM,-4.05%
same,growth inhibition,[8]; at 1.2 µM,-11%
same,growth inhibition,[8]; at 3.7 µM,-13%
same,growth inhibition,[8]; at 11.0 µM,-18%
same,growth inhibition,[8]; at 33.0 µM,-15%
same,growth inhibition,[8]; at 100.0 µM,-9%
same,growth inhibition,[9]; [16],-17%
same,growth inhibition,[9]; [17],-13%
same,growth inhibition,[9]; at 50.0 µM,-3.5%
same,growth inhibition,[10]; at 1.2 µM,-5%
same,growth inhibition,[10]; at 3.7 µM,-11%
same,growth inhibition,[10]; [16],-14%
same,growth inhibition,[10]; at 11.0 µM,-14%
same,growth inhibition,[10]; at 33.0 µM,-10%
same,growth inhibition,[10]; [17],-3%
same,growth inhibition,[10]; at 50.0 µM,-5.95%
same,growth inhibition,[10]; at 100.0 µM,4%
same,growth inhibition,[11]; at 1.2 µM,-4%
same,growth inhibition,[11]; at 3.7 µM,-7%
same,growth inhibition,[11]; at 11.0 µM,-4%
same,growth inhibition,[11]; at 33.0 µM,16%
same,growth inhibition,[11]; at 100.0 µM,31%
same,growth inhibition,[12]; at 1.2 µM,-1%
same,growth inhibition,[12]; at 3.7 µM,-6%
same,growth inhibition,[12]; at 11.0 µM,3%
same,growth inhibition,[12]; at 33.0 µM,22%
same,growth inhibition,[12]; at 100.0 µM,38%
same,growth inhibition,[13]; at 1.2 µM,-4%
same,growth inhibition,[13]; at 3.7 µM,-5%
same,growth inhibition,[13]; at 11.0 µM,10%
same,growth inhibition,[13]; at 33.0 µM,36%
same,growth inhibition,[13]; at 100.0 µM,45%
same,growth inhibition,[14]; [16],-8%
same,growth inhibition,[14]; [17],32%
same,growth inhibition,[14]; at 50.0 µM,2.15%
same,growth inhibition,[15]; at 1.2 µM,-4%
same,growth inhibition,[15]; at 3.7 µM,-2%
same,growth inhibition,[15]; at 11.0 µM,-1%
same,growth inhibition,[15]; at 33.0 µM,9%
same,growth inhibition,[15]; at 100.0 µM,14%
